# “And” between values parts separate entries of the source, which are not always exact repeats. Equal values may be shown once. About 83,000 compounds went through this panel and 20% of them were active in at least one assay; those are over-represented in the sample as a whole.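 Method: cells in 96-well plates; compound added at one concentration; 48 h incubation; percent growth measured; values under 10 scored active.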 The source made the active and inactive calls.
# Tested on: COLO 205 colon
# Experiment: NCI-60 one-dose screen, 48 h (100 = growth as untreated, 0 = no growth, -100 = all killed)
# Settings: 10 µM unless noted
row,SMILES,growth
1,COc1ccc(C/C(C)=C(/c2ccc(OCCN3CCCC3)cc2)c2ccc(OC(=O)NCc3ccccc3)cc2)cc1,77% (inactive)
2,CCN(CC)CCOc1ccc(/C(=C(\Cl)c2ccccc2)c2ccccc2)cc1,-74.8% (active) and -60.4% (active)
3,Cc1ccc(/C=C2\COc3ccc(O)c(O)c3C2=O)cc1,30.2% (inactive)
4,COc1ccc2c(c1)oc1c(C)c3c(c(C)c12)C(=O)N(Nc1ccccc1)C3=O,94% (inactive)
5,CCC(=C(c1ccc(OCCCN(C)C)cc1)c1ccc(OCCCN(C)C)cc1)c1ccc(Cl)cc1,-67.3% (active)
6,CCOC(=O)c1c(-c2ccc(C)cc2)c(C#N)c(=O)n(-c2cccc(C(F)(F)F)c2)c1N,106% (inactive)
7,S=c1nc(CS)[nH]c2ccccc12,112% (inactive)
8,O=C(N/N=C/c1ccc(O)cc1O)c1cccc(Nc2ccnc(C(F)(F)F)c2)c1,43% (inactive)
9,CCN(CC)CCCN1C(=O)c2c(c(C)c3c(oc4cc(OC)ccc43)c2C)C1=O,86.1% (inactive)
10,Cc1ccc(NC(=O)c2ccc(CN3CCN(C)CC3)cc2)cc1Nc1nccc(-c2cccnc2)n1,101% (inactive) and 78.3% (inactive)
11,COc1cc(/C=C2/C=C(c3ccc(C(C)(C)C)cc3)N(CCc3ccc(S(N)(=O)=O)cc3)C2=O)cc(OC)c1OC,34.3% (inactive)
12,O=c1c(/C=C/c2ccco2)nnc2sc(Nc3ccc(Cl)cc3)nn12,114% (inactive)
13,Nc1[nH]nc(Nc2ccccc2)c1-c1nc2ccccc2s1,64.2% (inactive)
